DUSP3 inh – DUSP3 (human) phosphatase inhibition; P51452; recombinant VHR phosphatase, pNPP absorbance; inhibition, % at 13.3 µM; hit rate 0.52% among 290,000; AID 1654; in the data active = inhibition above about 50%
Target sequence (P51452 whole entry, looked up): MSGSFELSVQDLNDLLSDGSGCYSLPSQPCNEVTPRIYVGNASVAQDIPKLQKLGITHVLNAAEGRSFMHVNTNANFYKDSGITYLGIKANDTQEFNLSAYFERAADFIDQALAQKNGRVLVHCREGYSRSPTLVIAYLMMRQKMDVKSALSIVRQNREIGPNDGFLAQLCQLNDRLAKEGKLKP
BH1578 lux ind – quorum light induction in luxS cqsA deficient V. cholerae; V. cholerae BH1578 lux reporter, luminescence, 6 h; activation, % at 18.7 µM; hit rate 0.16% among 350,000; AID 588436; in the data active = activation mostly above about 9.7%, no sharp cut-off
3CLpro inhibitor – SARS-CoV 3CLpro protease inhibition; recombinant SARS-CoV 3CLpro, quenched FRET peptide cleavage; AID 1706; P0C6X7; hit rate 0.14% among 290,000; inhibition, % at 6 µM; in the data active = inhibition above about 12%
TcdB inh – TcdB glycohydrolase inhibition; P18177; TcdB glycohydrolase enzymatic assay, plate reader; inhibition, % at 9.99 µM; hit rate 0.24% among 350,000; AID 652162; in the data active = inhibition above about 10%
PriA SSB inh – inhibitors of Klebsiella pneumoniae PriA binding to SSB C-terminal tail; inhibition, % at 33 µM; hit rate 0.6% among 430,000; AlphaScreen SSBct-PriA binding, biotinylated peptide; in the data active = inhibition mostly above about 37%, no sharp cut-off; inactive = mostly below about 20%
CCHFV vOTU inh – CCHFV vOTU protease inhibition; Pep-AMC fluorescence; AID 651958; hit rate 0.55% among 370,000; inhibition, % at 11.5 µM; in the data active = inhibition above about 30%
Hits are given with their value; 0 = inactive; - = not tested or not shown. Hits are enriched below; roughly 1.3% of the tested compounds scored in any of these assays.

SMILES | DUSP3 inh | BH1578 lux ind | 3CLpro inhibitor | TcdB inh | PriA SSB inh | CCHFV vOTU inh
CCNC(=S)N=C(Nc1ccc(OC)cc1)Nc1nc(C)cc(C)n1 | - | - | - | - | 0 | -
Nc1ccc2nc(CCCCCCCCc3nc4ccc(N)cc4[nH]3)[nH]c2c1 | 0 | 0 | 0 | 0 | 48.7 | 0
Cc1cc(C)c(S(=O)(=O)c2ccc(Cl)cc2C)c(Cl)n1 | 0 | 0 | 0 | 11 | 0 | 0
CN(C)CCCN(C(=O)c1ccc(C(=O)c2ccccc2)cc1)c1nc2cc3c(cc2s1)OCO3 | 0 | 0 | 0 | 0 | 44.0 | 0
CC(C)Oc1ccc(CNC(=O)Cn2c(=O)c3cccn3c3cccnc32)cc1 | 0 | 0 | 0 | 0 | 0 | 0
O=C(Cn1[nH]c(=O)ccc1=O)Nc1nc(-c2ccccn2)cs1 | - | - | - | - | 97 | -
Cn1c(N/N=C/c2cccs2)cc(=O)n(C)c1=O | 0 | 33.3 | 0 | - | - | 0
c1ccc(-c2nccc(-c3ccco3)n2)nc1 | 0 | 0 | 0 | 0 | 72 | 0
O=C(N(Cc1ccsc1)Cc1ccccn1)C1(c2ccccc2)CCOCC1 | - | - | - | - | 0 | -
O=[N+]([O-])c1ccc(Cl)cc1Sc1nc2ccccc2o1 | 0 | 0 | 0 | 0 | 48.8 | 0
O=C(c1ccccc1C(F)(F)F)N1CCN(c2ccc(-c3cccs3)nn2)CC1 | - | - | - | - | 0 | -
Cc1cc2c(ncn2C)c(NS(=O)(=O)c2ccccc2Cl)c1C | 0 | 0 | 0 | - | 0 | 0
O=C(Nc1nc(-c2ccccn2)cs1)NC1CCCC1 | - | - | - | - | 130.0 | -
Cc1c2ccccc2cc[n+]1CCCS(=O)(=O)[O-] | 0 | 0 | 0 | - | 0 | 0
Cc1nnc(NC(=O)Cc2csc(Nc3ccccc3)n2)s1 | - | - | - | - | 0 | -
O=C(CN1C(=O)NC2(CCCC2)C1=O)Nc1nc(-c2ccccn2)cs1 | - | - | - | - | 98 | -
Oc1[nH]c2ccccc2c1N=NC(=S)N1CCOCC1 | 0 | 0 | 0 | - | 59 | -
CC1=C(C(=O)N(C)C)CC(CC(=O)NC(c2ccccc2)c2ccccc2)C(=O)N1Cc1ccc(C(C)(C)C)cc1 (stereo not drawn) | - | 0 | - | 0 | - | 0
Cc1ccc(-c2ccc(=O)n(Cc3nc(-c4ccc(Cl)cc4)no3)n2)cc1C | - | - | - | - | 0 | -
O=C(c1ccccc1F)N1CCN(c2ccc([N+](=O)[O-])c3cccnc23)CC1 | 0 | 0 | 0 | 12 | 0 | 0
COc1ccc2nc(N(CCCN(C)C)C(=O)c3ccno3)sc2c1 | - | - | - | - | 0 | -
NS(=O)(=O)c1ccc(Nc2ccccc2)c([N+](=O)[O-])c1 | 0 | 0 | 0 | 0 | 0 | 0
O=C(CSc1ccc(-c2ccccn2)nn1)Nc1ccccc1Cl | - | - | - | - | 65 | -
Cn1cc(-c2cccs2)nc1CCNS(=O)(=O)c1ccc(Cl)s1 | - | - | - | - | 0 | -
CN(C)CCN(C(=O)c1ccc2ccccc2c1)c1nc2cc3c(cc2s1)OCO3 | - | 0 | - | 0 | - | 0
SMILES | DUSP3 inh | BH1578 lux ind | 3CLpro inhibitor | TcdB inh | PriA SSB inh | CCHFV vOTU inh
CCCN1CCCc2cc(CCNS(=O)(=O)c3ccc(C)cc3)ccc21 | - | - | - | - | 0 | -
Cc1cccc(C)c1OCc1nnc(SCC(=O)Nc2ccc(N3CCOCC3)cc2)o1 | 54.4 | 0 | 0 | 0 | 0 | 0
COc1ccc(CCNC(=O)N2CCC(c3nnc(C4CC4)o3)CC2)cc1 | - | - | - | - | 0 | -
O=S(=O)(NC[C@H]1CCCN1c1ccccc1)c1cccc2ccccc12 | - | - | - | - | 32 | -
Cc1ccc(NC2CCCN(C(=O)CCCN3CCCCC3=O)C2)cc1C (stereo not drawn) | 0 | - | 0 | 0 | 0 | 0
CC(C)(C)C1CCC(=NNc2ccc(S(N)(=O)=O)cc2[N+](=O)[O-])CC1 (stereo not drawn) | 0 | 0 | 0 | 0 | 45 | 0
CCOc1ccc(S(=O)(=O)NCc2ccccc2)cc1C(N)=O | 0 | 0 | 0 | 0 | 0 | 0
O=c1[nH]cccc1-c1noc(C2CN(S(=O)(=O)c3ccc(Cl)s3)C2)n1 | - | - | - | - | 0 | -
Cc1ccc(NC(=O)CC(N)=NO)cc1Cl | - | - | - | - | 0 | -
Cc1cc(C)cc(OCCNC(=O)c2ccc(F)cc2)c1 | - | - | - | - | 0 | -
COC(=O)c1ccccc1Nc1ccccc1 | 0 | 0 | 0 | - | 0 | 34
O=C(CCCSc1ccc(F)cc1)Nc1nc(-c2ccccn2)cs1 | - | - | - | - | 0 | -
Cc1cccc(CSc2cccc3cccnc23)c1 | 0 | 0 | 0 | - | 94.5 | 0
Cc1ccnc(SC2CC(=O)N(c3ccc(C(C)C)cc3)C2=O)n1 (stereo not drawn) | 51 | 0 | 0 | 0 | 0 | 0
CCOC(=O)N1CCN(C(=O)Cn2cnc(-c3ccccc3)cc2=O)CC1 | - | - | - | - | 0 | -
CCCCNc1c(-c2cccc(-c3ccc(OC)cc3)c2)nc2cc(C)ccn12 | - | 0 | - | 0 | 53 | 0
C=CCOCC(O)Cn1c(NCc2ccco2)nc2c1c(=O)[nH]c(=O)n2C (stereo not drawn) | - | - | - | - | 67 | -
